Test results taken from PubChem BioAssay AID977606 (Broad Institute, 2014).
The campaign covered roughly 1,500 compounds. About 430 (29%) were called active. These entries were drawn from the full list. Entries with a potency or affinity are not part of this list. A number with no mark means an inactive call. No rule for the calls is given here.

Assay: insulin secretion activators without glucose, dose response, counter-screen for glucose-dependent insulin secretion activators, cell-based, INS-1E, Gaussia luciferase, luminescence, cherry-pick (AID 977606);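 also: 0% = median of neutral control wells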
Details: INS-1E Gaussia luciferase insulin secretion, no glucose, 100% = twice neutral-control luminescence; series mostly up to 35 µM; activation: at the top concentration

Row | Structure (SMILES) | activation
1 | Nc1nc(N)nc(-c2ccc(Cl)cc2)n1 | 20.1%
2 | Cc1cccc(-c2cc3nc4c(c(N5CCCC(O)C5)n3n2)CCC4)c1 (configuration not stated) | -17.7%
3 | C=C1[C@@H](O)[C@H](CC(C)C)N(Cc2ccccc2Br)S1(=O)=O | 1.38%
4 | CCn1nnc(NC(=O)c2sc3ccccc3c2Cl)n1 | 9.4%
5 | Cc1c(NC(=S)NC(=O)c2sc3ccccc3c2Cl)cccc1C(=O)O | -3.09%
6 | Fc1ccc(-c2csc3nnc(SCc4cccnc4)n23)cc1 | -10.5%
7 | CC(C)(C)OC(=O)N1CCCN(C(=O)c2ccc(Cl)cc2)CC1 | -6.9%
8 | COc1nc(Nc2ccccc2)nc(OC)n1 | 18.4%
9 | CC1(C)N=C(c2ccccc2)C(c2ccccc2)=N1 | -1.46%
10 | COc1ccc2nc3ccccc3nc2c1NC(=O)c1ccc(Cl)cc1 | 21.8%
11 | Cc1c(C)n(CCCN(C)C)c2ncnc(Nc3ccccc3)c12 | -21.3%
12 | COc1ccc(C)c(-n2c(=O)n(Cc3ccccc3)c(=O)c3[nH]cnc32)c1 | -3.94%
13 | COc1ccc(CCn2nnc(-c3ccc(NC(C)=O)c(Cl)c3)n2)cc1 | -1.36%
14 | NC(=O)COC(=O)c1ccccc1Oc1ccccc1 | 2.37%
15 | Cc1ccc(OCC(=O)NC(C)c2ccccc2)cc1 (configuration not stated) | 9.34%
16 | Fc1ccc(-c2cc(C(F)(F)F)nc(-n3cncn3)n2)cc1 | 21.9%

Row | Structure (SMILES) | activation
17 | CCOC(=O)Nc1ccc2c(c1)Sc1ccccc1N2C(=O)CCN1CCOCC1 | 0.499%
18 | CCOC(=O)c1cnc2c(cnn2C)c1Oc1ccc(OC)cc1 | 5.49%
19 | CCNc1nc(CC)nc2c1oc1ccccc12 | 8.28%
20 | COCCn1c(-c2ccc3ccccc3c2)nc2c1c(=O)[nH]c(=O)n2CC(C)C | 10.6%
21 | CCCCn1c(-c2ccncc2)nc2c1c(=O)[nH]c(=O)n2CC(C)C | 31.7%
22 | Cc1cc(S(=O)(=O)NCc2cccnc2)ccc1F | -4%
23 | Cc1cccn2cc(CCNS(=O)(=O)c3cccs3)nc12 | -10.6%
24 | COc1cc2ccc(C(C)=NNC(N)=S)cc2cc1OC | -6.54%
25 | O=C(Nc1ccnn1C1CCN(C2CCC2)CC1)c1ccccc1Cl | -5.89%
26 | CC1Cc2ccccc2N1C(=S)NC(=O)c1cccc(Br)c1 (configuration not stated) | -5.85%
27 | O=S(=O)(NCC1CCCO1)c1ccc(Cl)nc1 (configuration not stated) | -8.07%
28 | Cc1ccccc1-n1nc2c(c1NC(=O)c1cc3ccccc3oc1=O)CS(=O)(=O)C2 | 5.15%
29 | CC(C)CC(=O)Nc1c2c(nn1-c1ccc(F)cc1)CS(=O)(=O)C2 | -0.198%
30 | O=C1N(c2ccccc2)c2ccccc2[C@]12C[C@H](O)CO2 | -11.7%
31 | CC(C(=O)Nc1ccc2[nH]c(=O)[nH]c2c1)N1CCN(Cc2ccc3c(c2)OCO3)CC1 (configuration not stated) | -9.39%
32 | O=C(c1ccco1)N1CCN(C2CN(Cc3ccccc3)S(=O)(=O)C2)CC1 (configuration not stated) | -9.32%
